# Data: PubChem BioAssay (NCATS)
# Results filed as inconclusive are left out. Calls of active or inactive are those of the source. The call rests on the fitted dose curve; in most records, active means well fitted cell-killing curve with a large enough effect; inconclusive means small, poorly fitted or top-dose-only effect, or effect the other way; inactive means no such curve, though single readings can be large or run the other way.
# Assay: Quantitative High-Throughput drug screen in 47 multiple myeloma cell lines against the NCATS MIPE library collection: Karpas25_ECACC cell viability assay (AID 1918968; further: nearly all actives have a fitted effect of over 35% in size)
# Details: Karpas25 myeloma viability, CellTiter-Glo ATP, 48 h; series mostly up to 45.8 µM; viability (% of control): at the top concentration
# From the text: PI: Beverly A. Mock Ph.D.
# Laboratory of Cancer Biology and Genetics,
# Center for Cancer Research, National Cancer Institute,
# National Institute of Health, Bethesda, Maryland
# Drug resistance and disease progression are common in multiple myeloma (MM) patients, underscoring the need for new therapeutic combinations. […] We hypothesized that effective combinations would reduce MYC expression and enhance p16 activity. […] These preclinical data identify potentially useful drug combinations for evaluation in drug-resistant MM and reveal potential mechanisms of combined drug sensitivity.
# Described herein is the primary MIPE qHTS used to cherrypick compounds. Validated compounds were then further tested for potential synergistic activiy.
# [1] Peat TJ, Gaikwad SM, Dubois W, Gyabaah-Kessie N, Zhang S, Gorjifard S, Phyo Z, Andres M, Hughitt VK, Simpson RM, Miller MA, Girvin AT, Taylor A, Williams D, D'Antonio N, Zhang Y, Rajagopalan A, Flietner E, Wilson K, Zhang X, Shinn P, Klumpp-Thomas C, McKnight C, Itkin Z, Chen L, Kazandijian D, Zhang J, Michalowski AM, Simmons JK, Keats J, Thomas CJ, Mock BA. Drug combinations identified by high-throughput screening promote cell cycle transition and upregulate Smad pathways in myeloma. Cancer Lett. 2023 Aug 1;568:216284. doi: 10.1016/j.canlet.2023.216284. Epub 2023 Jun 24. PMID: 37356470; PMCID: PMC10408729.
# SEQUENCE No. (e.g., 1, 2, 3, etc.); […] (e.g., Cells, Incubation, Reagent, etc.); VALUE and DESCRIPTION.
# 1; Cells; 5 uL; white, solid bottom 1536-well Greiner assay plate.
# 2; Compounds; 23 nL; Kalypsis pin tool (Wako USA) equipped with a 1536-well pin head to transfer to the assay plates.
# 3; Incubation; 48 hours; 37C incubation.
# 4; Reagent;5uL; CellTiter Glo (Promega).
# 5; Detector; 425V; Luminescence; Viewlux PerkinElmer.
# NOTES (numbers refer to Sequence numbers above)
# 1. The cell-based screening methods employed in this study were like those previously published. Briefly, the corresponding myeloma cell lines were screened in 1,536-well plates with 500 cells, 5-uL per well for inhibition of cell viability (assessed by measuring ATP levels with CellTiterGlo).
# 2. NCATS MIPE 4.0 library of approved and investigational drugs were added using the Kalypsis pin tool. Wells treated with DMSO only for 100% viability and media only wells for 0% viability were used as controls.
# 3. The assay plates were covered and incubated for 48 hours in a 37C, 5% CO2 incubator with controlled humidity.
# 4. After 48 hours, CellTilter-GloTM luminescent substrate mix (Promega) reagent was added to the assay plate and plates we incubated for 5 min at room temperature.
# 5. Signal was measured as median relative luminescence units on a ViewLux (PerkinElmer) multiplate reader.
# [1] Heske CM, Davis MI, Baumgart JT, Wilson K, Gormally MV, Chen L, Zhang X, Ceribelli M, Duveau DY, Guha R, Ferrer M, Arnaldez FI, Ji J, Tran HL, Zhang Y, Mendoza A, Helman LJ, Thomas CJ. Matrix Screen Identifies Synergistic Combination of PARP Inhibitors and Nicotinamide Phosphoribosyltransferase (NAMPT) Inhibitors in Ewing Sarcoma. Clin Cancer Res. 2017 Dec 1;23(23):7301-7311. doi: 10.1158/1078-0432.CCR-17-1121. Epub 2017 Sep 12. PMID: 28899971; PMCID: PMC6636827.
# Potency means the concentration at half of the fitted maximal effect.
SMILES,Potency,viability (% of control)
CC(C)c1ccccc1Cc1cc(C(=O)Nc2ccc(S(=O)(=O)c3ccccc3C(C)(C)C)cc2)c(O)c(O)c1O,3.72 µM (active),
Cc1ccc(C(=O)Nc2cccc(C(F)(F)F)c2)cc1-c1ccc2nc(NCCN3CCOCC3)ncc2c1,5.26 µM (active),
Cc1cn2c(-c3cn[nH]c3)cnc2c(Nc2ccc(C(=O)N3CCNCC3)cc2F)n1,18.7 µM (active),
CC1(C)CC(=O)c2c(C(F)(F)F)nn(-c3ccc(C(N)=O)c(NC4CCC(OC(=O)CN)CC4)c3)c2C1 (stereo not given),0.187 µM (active),
CCC(=C(c1ccccc1)c1ccc(OCCN(C)C)cc1)c1ccccc1,18.7 µM (active),
Cn1cc(-c2[nH]c3cc(NC(=O)[C@H](N)C4CCCCC4)cc4c3c2C=NNC4=O)cn1,0.935 µM (active),
C[C@@]12O[C@@H](C[C@]1(O)CO)n1c3ccccc3c3c4c(c5c6ccccc6n2c5c31)CNC4=O,0.296 µM (active),
C=CC(=O)Nc1cc2c(Nc3ccc(F)c(Cl)c3)ncnc2cc1C#CC(C)(C)N1CCN(C)CC1,0.526 µM (active),
Nc1nc(NCCNc2ncc(-n3ccnc3)c(-c3ccc(Cl)cc3Cl)n2)ccc1[N+](=O)[O-],1.48 µM (active),
C[C@]12CC[C@H](O)CC1=CCC1C2CC[C@]2(C)C(n3cnc4ccccc43)=CCC12 (stereo not given in full),,109% (inactive)
CC1(C)OC2=C(C(=O)c3ccccc3C2=O)[C@H](NCc2ccccc2)[C@H]1O,0.59 µM (active),
Cc1cnc(Nc2ccc(F)cc2Cl)nc1-c1c[nH]c(C(=O)N[C@H](CO)c2cccc(Cl)c2)c1,14.8 µM (active),
OCc1ccc(-c2ccc(-c3ccc(CO)s3)o2)s1,3.72 µM (active),
CCN(CC)CCCCNc1ncc2cc(-c3cc(OC)cc(OC)c3)c(NC(=O)NC(C)(C)C)nc2n1,10.5 µM (active),
CCc1c2c(nc3ccc(O)cc13)-c1cc3c(c(=O)n1C2)COC(=O)[C@]3(O)CC,0.0662 µM (active),
Cc1nc2cnc3ccc(C#Cc4cccnc4)cc3c2n1-c1ccc(C(C)(C)C#N)cc1,0.0264 µM (active),
C[C@@H](Oc1cc(-c2cnn(C3CCNCC3)c2)cnc1N)c1c(Cl)ccc(F)c1Cl,2.35 µM (active),
CN(C)c1nc(Cc2ccc(NC(=O)c3ccc4ccccc4c3)cc2)nc(Cl)c1CC(=O)O,,100% (inactive)
COc1cc2ncnc(Nc3ccc(F)c(Cl)c3)c2cc1NC(=O)C=CCN1CCCCC1,2.96 µM (active),
Cc1cc(Nc2cc(NC(=O)c3c(Cl)cccc3Cl)ccn2)nc(N)n1,13.2 µM (active),

SMILES,Potency,viability (% of control)
Nc1ccccc1NC(=O)c1ccc(CNC(=O)OCc2cccnc2)cc1,0.833 µM (active),
CC(C)C[C@H](NC(=O)CNC(=O)c1cc(Cl)ccc1Cl)B(O)O,0.0418 µM (active),
COc1ccc(-c2cc3c(C)nc(N)nc3n(C3CCC(OCCO)CC3)c2=O)cn1 (stereo not given),0.0264 µM (active),
CNC(=O)c1c(F)cccc1Nc1nc(Nc2cc3c(cc2OC)CCN3C(=O)CN(C)C)nc2[nH]ccc12,0.0935 µM (active),
Cc1cnc(-c2cnc(NCCNc3ccc(C#N)cn3)nc2-c2ccc(Cl)cc2Cl)[nH]1,5.9 µM (active),
COc1cc2c(Oc3ccc(NC(=O)C4(C(=O)Nc5ccc(F)cc5)CC4)cc3F)ccnc2cc1OCCCN1CCOCC1,0.935 µM (active),
C[C@H]1C[C@@H]2[C@@H]([C@@H](O)C[C@@]3(C)[C@H]2CC[C@]3(O)C(=O)CO)[C@@]2(C)C=CC(=O)C=C12,0.105 µM (active),
CC(NCc1ccc2c(c1)nc(NC(=O)c1ccc(-c3cn[nH]c3)s1)n2CC(C)(C)O)C(C)(C)C (stereo not given),0.264 µM (active),
CNc1nccc(-c2cccnc2Oc2cc(C(=O)Nc3cccc(C(F)(F)F)c3)ccc2C)n1,8.33 µM (active),
COc1cc2c(NC3CCN(C(C)C)CC3)nc(C3CCCCC3)nc2cc1OCCCN1CCCC1,7.43 µM (active),
O=C(O)c1ccc2cc(-c3ccc(O)c(C45CC6CC(CC(C6)C4)C5)c3)ccc2c1,1.48 µM (active),
C1=CCOCc2cc(ccc2OCCN2CCCC2)Nc2nccc(n2)-c2cccc(c2)OCC1,1.66 µM (active),
N#Cc1c(O)c2c(-c3ccc(-c4ccccc4O)cc3)csc2[nH]c1=O,,143% (inactive)
COC(=O)[C@]12CCC(C)(C)C[C@@H]1[C@@H]1C(=O)C=C3[C@@]4(C)C=C(C#N)C(=O)C(C)(C)[C@@H]4CC[C@@]3(C)[C@]1(C)CC2,0.209 µM (active),
O=C(c1ccc(Nc2nccc(-c3cc4ccccc4s3)n2)cc1)N1CCC(N2CCCC2)CC1,4.18 µM (active),
CCCCN1CCC(CNC(=O)c2c3n(c4ccccc24)CCCO3)CC1,8.33 µM (active),
COc1cc2c(Oc3ccc4[nH]c(C)cc4c3F)ncnc2cc1OCCCN1CCCC1,5.9 µM (active),
Clc1cccc(-c2nnnn2Cc2cccnc2)c1Cl,16.6 µM (active),
c1ccc2c(CCNc3ccc(Nc4ccncc4)cc3)c[nH]c2c1,20.9 µM (active),
CC(C)(C)c1cc(NC(=O)Nc2ccc(-c3cn4c(n3)sc3cc(OCCN5CCOCC5)ccc34)cc2)no1,13.2 µM (active),
